# Test results as given in PubChem BioAssay (Tox21).
# Results filed as inconclusive are left out. Where a call stands in place of a potency, no number is given. The source made the active and inactive calls. Calls follow the shape of the full dose curve.
# Biological target: Peroxisome proliferator-activated receptor delta (Homo sapiens) (UniProt Q03181)
# Assay: qHTS assay to identify small molecule agonists of the peroxisome proliferator-activated receptor delta (PPARd) signaling pathway (AID 743212)
# Settings: HEK293H PPARd-UAS-bla, beta-lactamase FRET ratio, 17 h; series mostly up to 62.6 µM; activation: at the top concentration
# Text: U.S. Tox21 Program National Center for Advancing Translational Sciences [NCATS] NIH Chemical Genomics Center [NCGC] U.S. Environmental Protection Agency [EPA] National Institutes of Environmental Health Sciences [NIEHS] National Toxicology Program [NTP] U.S. Food and Drug Administration [FDA] Tox21 Assay Overview: The peroxisome proliferator-activated receptors (PPARs) are lipid-activated transcription factors of the nuclear receptor superfamily with three distinct subtypes namely PPAR alpha, PPAR delta (PPARd) and PPAR gamma. All these subtypes heterodimerizes with Retinoid X receptor (RXR) and have different physiological functions. […] To identify the compounds that activate PPAR-delta signaling, GeneBLAzer PPAR delta UAS-bla HEK293H cell line (Invitrogen, Carlsbad, CA, USA) containing a beta-lactamase reporter gene under the control of an Upstream Activator Sequence (UAS) was used to screen the Tox21 compound library.
# Tox21 Assay Protocol Summary: PPARd-bla cells were dispensed at 3000 cells/6uL/well in 1536-well black wall/clear bottom plates using a Multidrop Combi (Thermo Fisher Scientific, Waltham, MA) dispenser. After the assay plates were incubated at 37 C and 5% CO2 for 5 h, 23 nL of compounds dissolved in DMSO, positive controls or DMSO only was transferred to the assay plate by a Pintool station (Kalypsys, San Diego, CA). The assay plates were incubated at 37C for 17 h. After 1 uL of LiveBLAzerTM B/G FRET substrate was added using a Bioraptr Flying Reagent Dispenser (FRD) workstation (Beckman Coulter, Indianapolis, IN, USA), the plates were incubated at room temperature for 2 h, and fluorescence intensity was measured by an Envision plate reader (PerkinElmer, Shelton, CT).
# Peroxisome proliferator-activated receptor delta (Homo sapiens), sequence (Q03181 whole entry, looked up): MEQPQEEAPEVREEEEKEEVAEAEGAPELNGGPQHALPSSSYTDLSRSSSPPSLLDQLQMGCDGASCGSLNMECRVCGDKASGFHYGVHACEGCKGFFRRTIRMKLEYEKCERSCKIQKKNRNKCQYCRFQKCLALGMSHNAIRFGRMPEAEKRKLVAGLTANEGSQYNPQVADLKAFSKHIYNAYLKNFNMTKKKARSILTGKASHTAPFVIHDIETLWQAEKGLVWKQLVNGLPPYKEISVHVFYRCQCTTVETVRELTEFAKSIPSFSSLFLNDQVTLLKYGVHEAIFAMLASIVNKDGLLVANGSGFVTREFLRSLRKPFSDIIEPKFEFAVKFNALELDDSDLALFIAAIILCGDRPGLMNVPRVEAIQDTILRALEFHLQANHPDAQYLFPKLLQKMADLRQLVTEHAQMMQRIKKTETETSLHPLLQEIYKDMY
SMILES,Potency,activation
CC(C)Nc1nc(Cl)nc(NC(C)C)n1,inactive,–
Nc1ncn[nH]1,inactive,–
N#Cc1cccnc1,inactive,–
CCCCOCC1CO1 (stereo not given),inactive,–
CCOP(=S)(OCC)OP(=S)(OCC)OCC,inactive,–
Oc1ccc(Cl)cc1Cl,inactive,–
OCCOCCO,inactive,–
c1ccc2c(c1)Nc1ccccc1S2,inactive,–
C[N+](C)(C)CC(=O)[O-],inactive,–
C=C(C)C#N,inactive,–
Nc1ccc([N+](=O)[O-])cc1N,inactive,–
CCCCOCCOC(C)=O,inactive,–
CCOC(=O)c1ccccc1N,inactive,–
[CH3][Sn]([Cl])([Cl])[Cl],inactive,–
ClC(Cl)=C(Cl)C(Cl)=C(Cl)Cl,inactive,–
O=C1C(Cl)=C(Cl)C(=O)c2ccccc21,–,6.91% (inactive)
CC(C)Nc1ccc(Nc2ccccc2)cc1,inactive,–
CC[n+]1c(-c2ccccc2)c2cc(N)ccc2c2ccc(N)cc21,inactive,–
c1ccc(C2CO2)cc1 (stereo not given),inactive,–
O=C1Nc2ccc(Cl)cc2C(c2ccccc2)=NC1O (stereo not given),–,0.938% [at 81.1 µM] (inactive)

SMILES,Potency,activation
CC(C)(C#N)N=NC(C)(C)C#N,inactive,–
N#Cc1nn(-c2c(Cl)cc(C(F)(F)F)cc2Cl)c(N)c1S(=O)C(F)(F)F (stereo not given),inactive,–
N#CCCCCC#N,inactive,–
CCOS(=O)(=O)OCC,inactive,–
OC(c1ccc(Cl)cc1)(c1cncnc1)c1ccccc1Cl (stereo not given),inactive,–
CCOP(=S)(OCC)SCSC(C)(C)C,inactive,–
O=NN1CCOCC1,inactive,–
CC1(C)C(C(=O)OC(C#N)c2cccc(Oc3ccccc3)c2)C1(C)C (stereo not given),inactive,–
Clc1ccccc1-c1nnc(-c2ccccc2Cl)nn1,–,2.53% (inactive)
CCNCC,inactive,–
CC(C)=CC1C(C(=O)OCc2cccc(Oc3ccccc3)c2)C1(C)C (stereo not given),inactive,–
O=P(OCCCl)(OCCCl)OCCCl,inactive,–
Oc1ccc(Cl)cc1Cc1ccccc1,inactive,–
CCN(CC)C(=O)C(C)Oc1cccc2ccccc12 (stereo not given),inactive,–
C[C@]12CCC(=O)C=C1CC[C@@H]1[C@@H]2CC[C@@]2(C)[C@H]1CC[C@]2(C)O,–,-4.32% (inactive)
Cn1c(-c2ccccc2)cc(-c2ccccc2)[n+]1C,inactive,–
O=C1CCCO1,–,2.58% (inactive)
CCCCCCCCCCCCCl,inactive,–
ClC(Cl)(Cl)Br,inactive,–
CCCCOC(=O)COC(=O)c1ccccc1C(=O)OCCCC,inactive,–
